PubChem BioAssay (Tox21)
Records with an inconclusive call do not appear. The source made the active and inactive calls. Unless noted, the call rests on the fitted dose curve; in most records, active means well fitted curve in the direction sought with a large enough effect in the repeat runs; inconclusive means weak or mixed curves; inactive means no such curve, though single readings can be large; an effect the other way counts as inactive or inconclusive.

Experiments:
[1] = A CellTox Green Cytotoxicity Assay to monitor cytotoxicity in HepG2 cells - 0 hour (AID 1224882); further: nearly all actives have a fitted effect of over 35% in size
Method in brief: (§1)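 First, HepG2 cells (600/well) mixed with reagent were plated; second, after 5 h at 37 C they received compounds via pintool; third, fluorescence was measured at 0 h through 40 h at 8 h intervals.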

[2] = A CellTox Green Cytotoxicity Assay to monitor cytotoxicity in HEK293 cells - 8 hour (AID 1224884); further: nearly all actives have a fitted effect of over 35% in size; further: potency means the concentration at half of the fitted maximal effect
Method in brief: (§2)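 Dead-cell fluorescence measured kinetically: asymmetric cyanine dye, HEK293, 600 cells/well, 5 h settle, 23 nL cpd/DMSO, 37 C, reads 0–40 h every 8 h.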

[3] = qHTS RealTime-Glo MT Cell Viability Assay in HepG2 cells - 16 hour (AID 1224885); further: nearly all actives have a fitted effect of over 50% in size
Method in brief: (§3)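 HepG2 suspension premixed with RealTime-Glo reagents is plated at 600 cells per well and left 5 h at 37 C/5% CO2. Compounds in DMSO then go in, and bioluminescence reflecting viable cell number is recorded over 40 h.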

[4] = qHTS RealTime-Glo MT Cell Viability Assay in HEK293 cells - 24 hour (AID 1224886); further: nearly all actives have a fitted effect of over 50% in size; further: potency means the concentration at half of the fitted maximal effect
Method in brief: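 Reads taken at 0, 8, 16, 24, 32 and 40 h from the same wells. HEK293 cells (600/well) carried RealTime-Glo reagents from seeding, with compound added after a 5 h settle at 37 C.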

[5] = A CellTox Green Cytotoxicity Assay to monitor cytotoxicity in HEK293 cells - 16 hour (AID 1224888); further: nearly all actives have a fitted effect of over 35% in size; further: potency means the concentration at half of the fitted maximal effect
Method in brief: as §2

[6] = qHTS RealTime-Glo MT Cell Viability Assay in HepG2 cells - 0 hour (AID 1224889); further: nearly all actives have a fitted effect of over 50% in size
Method in brief: as §3

[7] = qHTS assay to identify small molecule antagonists of the estrogen receptor alpha (ER-alpha) signaling pathway using the BG1 cell line in the presence of 0.1 nM 17-beta-estradiol - cell viability counter screen (AID 1259241); further: nearly all actives have a fitted effect of over 40% in size
Method in brief: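 VM7Luc4E2 cells (endogenous full-length ER-alpha, 4xERE-luciferase), cultured 5 days in charcoal-stripped serum, exposed to compounds with 0.1 nM 17beta-estradiol (final) for 22 hr at 37C. Viability read in same wells as live-cell protease fluorescence after 30 min.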

[8] = qHTS assay to identify small molecule antagonists of the androgen receptor (AR) signaling pathway using the MDA cell line in the presence of 0.5 nM R1881 - cell viability counter screen (AID 1259242); further: nearly all actives have a fitted effect of over 45% in size; further: potency means the concentration at half of the fitted maximal effect
Method in brief: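 qHTS format. MDA-kb2 (MMTV-luc, AR/GR responsive) + cpd + 0.5 nM R1881 final, 16 hr 37C/0% CO2 → CellTiter-Fluor 30 min → fluorescence intensity.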

[9] = qHTS assay to identify small molecule HDAC inhibitors (AID 1259364);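 further: wild-type HCT-116 cells with endogenous class I/II HDAC activity; top concentration of the series differs between compounds; nearly all actives have a fitted effect of over 45% in size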
Method in brief: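 Quantitative high-throughput format: overnight-seeded HCT-116 cells got compounds for 2 hr at 37C; HDAC-Glo I/II reagent added, 30 min RT, luminescence measured.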

[10] = qHTS assay to identify small molecule HDAC inhibitors - cell viability counter screen (AID 1259365); further: series mostly up to about 92 µM; nearly all actives have a fitted effect of over 50% in size
Method in brief: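 Wild-type HCT-116 cells, 1,500/well, cultured overnight, then compound-treated 2 h at 37 C. Viability measured as ATP luminescence with CellTiter-Glo after 30 min at room temperature.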

[11] = qHTS assay to identify small molecule antagonists of the sonic hedgehog signaling (Shh) pathway - cell viability counter screen (AID 1259367); further: nearly all actives have a fitted effect of over 55% in size; further: potency means the concentration at half of the fitted maximal effect
Method in brief: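 Conditioned medium drove Shh signaling in 3T3 Gli1-Luc cells exposed to compounds at 37C and 5% CO2. Viability was determined from CellTiter-Fluor fluorescence, with reagent incubated 1 hr after 23 hr of treatment.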

[12] = qHTS assay to identify small molecule agonists of the sonic hedgehog signaling (Shh) pathway (AID 1259368; calls by dose curve;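 further: NIH/3T3-derived 3T3Gli1-Luc cells carrying a stable Gli1-driven firefly luciferase reporter; series mostly up to about 92 µM; nearly all actives have a fitted effect of over 15% in size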)
Method in brief: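 Quantitative high-throughput format using a Gli1-driven firefly luciferase reporter line derived from NIH/3T3 cells. After a 24 hr compound treatment at 37 C and 5% CO2, luminescence reported Gli1 response element activity.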

[13] = A CellTox Green Cytotoxicity Assay to monitor cytotoxicity in HepG2 cells - 32 hour (AID 1224883); further: nearly all actives have a fitted effect of over 50% in size; further: potency means the concentration at half of the fitted maximal effect
Method in brief: as §1

[14] = qHTS RealTime-Glo MT Cell Viability Assay in HEK293 cells - 8 hour (AID 1224887); further: nearly all actives have a fitted effect of over 50% in size; further: potency means the concentration at half of the fitted maximal effect
Method in brief: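 600 HEK293 cells per well, dispensed already mixed with RealTime-Glo MT reagents. Compound dosing came 5 h later. The same wells were read for luminescence at 0, 8, 16, 24, 32 and 40 h of exposure at 37 C.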

[15] = A CellTox Green Cytotoxicity Assay to monitor cytotoxicity in HepG2 cells - 8 hour (AID 1224890); further: nearly all actives have a fitted effect of over 45% in size; further: potency means the concentration at half of the fitted maximal effect
Method in brief: as §1

[16] = qHTS assay to identify small molecule agonists of the sonic hedgehog signaling (Shh) pathway - cell viability counter screen (AID 1259366); further: nearly all actives have a fitted effect of over 50% in size; further: potency means the concentration at half of the fitted maximal effect
Method in brief: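 NIH/3T3-derived Gli1-Luc reporter cells, 2,000 per well, received compound after 4 h and were treated about 23 h at 37C. Viability measured in the same wells by CellTiter-Fluor fluorescence after 1 h.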

[17] = molecular target: Androgen receptor (Homo sapiens) (UniProt P10275); test: qHTS assay to identify small molecule antagonists of the androgen receptor (AR) signaling pathway using the MDA cell line in the presence of 0.5 nM R1881 (AID 1259243); further: nearly all actives have a fitted effect of over 50% in size
Method in brief: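 Antagonist mode quantitative HTS in MDA-kb2 MMTV-luciferase cells, agonist R1881 at 0.5 nM final, 16 hr exposure at 37C and 0% CO2, luminescent detection.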

[18] = molecular target: Estrogen receptor (Homo sapiens) (UniProt P03372); test: qHTS assay to identify small molecule antagonists of the estrogen receptor alpha (ER-alpha) signaling pathway using the BG1 cell line in the presence of 0.1 nM 17-beta-estradiol (AID 1259244); further: nearly all actives have a fitted effect of over 50% in size; further: potency means the concentration at half of the fitted maximal effect
Method in brief: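 Reporter is a stably transfected luciferase under four estrogen responsive elements in VM7Luc4E2 cells expressing native full-length ER-alpha; inhibition of 0.1 nM (final) 17beta-estradiol-driven signal over 22 h is read by luminescence.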

[19] = qHTS assay to identify small molecule phospholipidosis (PLD) inducers (AID 1259344; active means well fitted curve in the direction sought with a large enough effect; an effect the other way counts as inactive or inconclusive)
Method in brief: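 After 4 h attachment on collagen I, HepG2 cells were dosed with compound alongside LipidTOX Red, kept 24 h at 37 C, fixed, and imaged for lamellar phospholipid pits.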

Measured: Potency

Chain of Estrogen receptor (Homo sapiens) (P03372 whole entry, looked up): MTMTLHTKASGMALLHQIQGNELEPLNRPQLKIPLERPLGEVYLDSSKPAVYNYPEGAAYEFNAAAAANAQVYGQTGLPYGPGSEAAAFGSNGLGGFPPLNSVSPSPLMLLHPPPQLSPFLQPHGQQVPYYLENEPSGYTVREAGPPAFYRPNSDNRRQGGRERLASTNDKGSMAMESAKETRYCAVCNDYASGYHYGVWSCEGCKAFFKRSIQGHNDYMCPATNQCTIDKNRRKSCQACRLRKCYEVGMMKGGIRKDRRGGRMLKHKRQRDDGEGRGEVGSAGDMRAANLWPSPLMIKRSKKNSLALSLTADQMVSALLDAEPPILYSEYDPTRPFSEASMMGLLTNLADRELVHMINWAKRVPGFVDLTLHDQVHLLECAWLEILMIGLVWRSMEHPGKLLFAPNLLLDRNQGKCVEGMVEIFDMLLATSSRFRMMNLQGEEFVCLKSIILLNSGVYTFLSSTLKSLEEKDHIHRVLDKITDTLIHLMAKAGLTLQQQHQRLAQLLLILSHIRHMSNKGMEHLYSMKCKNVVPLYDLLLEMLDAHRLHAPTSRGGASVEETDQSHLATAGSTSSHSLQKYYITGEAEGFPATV
Chain of Androgen receptor (Homo sapiens) (P10275 whole entry, looked up): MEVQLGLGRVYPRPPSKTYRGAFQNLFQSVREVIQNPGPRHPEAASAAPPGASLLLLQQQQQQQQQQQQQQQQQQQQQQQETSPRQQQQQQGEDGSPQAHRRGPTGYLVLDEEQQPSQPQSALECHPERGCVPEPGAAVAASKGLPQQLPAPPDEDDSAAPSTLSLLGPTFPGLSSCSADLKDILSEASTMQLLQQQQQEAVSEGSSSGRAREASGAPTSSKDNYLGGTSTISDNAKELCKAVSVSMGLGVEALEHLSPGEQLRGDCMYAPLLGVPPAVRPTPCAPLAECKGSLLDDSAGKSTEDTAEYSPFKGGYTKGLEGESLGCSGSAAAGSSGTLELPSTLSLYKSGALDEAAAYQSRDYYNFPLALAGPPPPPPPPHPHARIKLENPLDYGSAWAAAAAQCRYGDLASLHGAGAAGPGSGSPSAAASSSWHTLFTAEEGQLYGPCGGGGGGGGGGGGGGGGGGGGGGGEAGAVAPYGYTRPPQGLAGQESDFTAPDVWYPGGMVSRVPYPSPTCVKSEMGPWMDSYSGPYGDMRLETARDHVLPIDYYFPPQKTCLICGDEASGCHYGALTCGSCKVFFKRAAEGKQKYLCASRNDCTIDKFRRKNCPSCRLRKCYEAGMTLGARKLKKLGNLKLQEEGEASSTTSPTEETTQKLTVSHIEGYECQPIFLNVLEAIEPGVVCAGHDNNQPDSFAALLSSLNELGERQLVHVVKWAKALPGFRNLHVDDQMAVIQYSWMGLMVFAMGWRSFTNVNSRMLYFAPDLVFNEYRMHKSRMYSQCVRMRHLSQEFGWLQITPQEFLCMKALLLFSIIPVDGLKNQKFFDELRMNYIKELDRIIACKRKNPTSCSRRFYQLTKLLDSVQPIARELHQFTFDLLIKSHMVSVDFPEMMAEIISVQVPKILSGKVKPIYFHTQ

CCCNCC(O)COc1ccccc1C(=O)CCc1ccccc1 (stereo not given)
active: [4] 2.13 µM
not listed: [13] | [14] | [15] | [16] | [17] | [18] | [19]
inactive: all other assays above

CCC(C)c1cc(C(C)(C)C)c(O)c(C(C)(C)C)c1 (stereo not given)
not listed: [1] | [2] | [5] | [17] | [18] | [19]
inactive: all other assays above

CNCCCCOc1ccccc1Cc1ccccc1
active: [13] 21.3 µM | [4] 21.3 µM | [15] 21.3 µM | [16] 33.5 µM
inactive: [2] | [6] | [7] | [9] | [10] | [11] | [12]

COc1ccc(-c2nc3ccc(C4=NNC(=O)CC4C)cc3[nH]2)cc1 (stereo not given)
not listed: [4] | [5] | [6] | [9] | [11] | [13] | [14] | [15]
inactive: all other assays above

CCN(CC)c1ccc2c(-c3ccccc3C(=O)O)c3ccc(=[N+](CC)CC)cc-3oc2c1
active: [2] 24.5 µM | [5] 24.5 µM | [15] 24.5 µM | [8] 10.9 µM | [16] 4.33 µM | [11] 3.44 µM
inactive: [9] | [12]

CCCCCCOC(=O)NC(=N)c1ccc(NCc2nc3cc(C(=O)N(CCC(=O)OCC)c4ccccn4)ccc3n2C)cc1
active: [14] 9.52 µM | [8] 26.6 µM | [18] 23.7 µM
inactive: [1] | [2] | [5] | [6] | [15] | [10] | [12]
